High-throughput results (PubChem BioAssay)
This is a sample that favours compounds with a hit; in the whole collection about 11% have one here.
HEK293 tox – cytotoxic compounds in HEK 293 cells | HEK 293 viability, ATP luminescence (CellTiter-Glo), 48-72 h | Potency, µM (highest dose often 115 µM), actives largely listed as inhibitors | 94,000 tested, 6.6% active | AID 1345083; further: nearly all actives have a fitted effect of over 60% in size
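CellTiter-Glo luminescence (cellular ATP) was read after 48 or 72 hr of compound exposure at 37 degree Celsius. Cells were HEK 293 plated at 250 cells/well.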
NIH3T3 tox – cytotoxic compounds in NIH 3T3 cells | NIH 3T3 viability, CellTiter-Glo ATP luminescence, 48-72 h | Potency, µM (highest dose often 96.7 µM), actives largely listed as inhibitors | 94,000 tested, 4.3% active | AID 1345082; further: nearly all actives have a fitted effect of over 55% in size
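Cytotoxicity was measured by CellTiter-Glo ATP luminescence after 48 or 72 h compound exposure at 37 °C. Mouse NIH 3T3 fibroblasts were seeded at 400 cells/well and dosed by 23 nL pin transfer.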
hNpr1 antagonist – human Npr1 receptor antagonism | P16066 | HEK293 hNpr1 GloSensor cGMP, ANP-stimulated luminescence | Potency, µM (titrated, usually from 46.3 µM), hits mostly inhibitors | 76,000 tested, 1.6% active; calls by dose curve; further: nearly all actives have a fitted effect of over 60% in size
Target sequence (P16066 whole entry, looked up): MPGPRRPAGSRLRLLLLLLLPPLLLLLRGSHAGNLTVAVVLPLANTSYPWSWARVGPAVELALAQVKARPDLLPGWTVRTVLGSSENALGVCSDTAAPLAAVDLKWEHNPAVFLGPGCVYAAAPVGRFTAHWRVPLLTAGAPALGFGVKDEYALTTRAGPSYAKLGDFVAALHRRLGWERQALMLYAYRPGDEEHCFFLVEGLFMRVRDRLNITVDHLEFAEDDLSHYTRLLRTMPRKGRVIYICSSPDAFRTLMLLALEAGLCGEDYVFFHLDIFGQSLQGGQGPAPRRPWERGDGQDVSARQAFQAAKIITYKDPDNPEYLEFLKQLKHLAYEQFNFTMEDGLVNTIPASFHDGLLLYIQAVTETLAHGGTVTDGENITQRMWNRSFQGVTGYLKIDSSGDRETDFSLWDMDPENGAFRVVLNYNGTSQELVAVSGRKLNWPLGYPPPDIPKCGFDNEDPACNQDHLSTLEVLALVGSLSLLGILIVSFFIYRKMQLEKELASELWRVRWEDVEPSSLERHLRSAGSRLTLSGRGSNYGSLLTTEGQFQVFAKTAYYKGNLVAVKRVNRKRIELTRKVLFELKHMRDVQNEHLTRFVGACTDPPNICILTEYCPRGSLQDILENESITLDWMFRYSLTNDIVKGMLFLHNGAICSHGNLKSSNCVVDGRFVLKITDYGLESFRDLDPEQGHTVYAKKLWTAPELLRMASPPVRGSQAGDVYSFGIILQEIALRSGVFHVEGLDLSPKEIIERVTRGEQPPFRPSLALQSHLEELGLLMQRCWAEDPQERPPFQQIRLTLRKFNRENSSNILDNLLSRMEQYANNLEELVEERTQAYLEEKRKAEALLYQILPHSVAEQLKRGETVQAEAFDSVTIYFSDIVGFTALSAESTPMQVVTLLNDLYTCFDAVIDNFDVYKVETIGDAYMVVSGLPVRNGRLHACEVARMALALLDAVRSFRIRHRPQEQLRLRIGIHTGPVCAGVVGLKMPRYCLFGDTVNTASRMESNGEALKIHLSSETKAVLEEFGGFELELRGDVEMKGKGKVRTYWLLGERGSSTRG
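HEK293 cells stably expressing human Npr1 and cGMP GloSensor pGS-40F, loaded 2 h with 2% GloSensor reagent, given compound 30 min at room temperature. Luminescence read before and 20 min after 0.1 nM hNppA.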
Luciferase inh – blocks purified firefly luciferase enzyme activity. P08659. purified P. pyralis luciferase, luminescence, biochemical. Potency, µM (titrated, usually from 115 µM), usual class: inhibitors. 76,000 tested, 2.5% active; further: nearly all actives have a fitted effect of over 65% in size
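Luminescence read by CCD imager after adding enzyme (10nM final) to wells holding compound, titrated in qHTS. Substrates 10uM each D-luciferin and ATP; buffer 50mM Tris acetate pH 7.5, 10mM Mg acetate, Tween-20, BSA.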
Npr1 antag conf – confirmation of human Npr1 natriuretic peptide receptor antagonists; shares compounds with hNpr1 antagonist; HEK293 hNpr1 cGMP GloSensor luminescence, ANP-stimulated; Potency, µM (doses to about 57.6 µM), usual class: inhibitors; 1,400 tested, 76% active; AID 1347044; calls by dose curve; further: nearly all actives have a fitted effect of over 70% in size
NPR2 antag – antagonizes human Npr2, subtype selectivity check | Potency, µM (top dose mostly 57.6 µM), usual class: inhibitors | HEK293 hNpr2 GloSensor cGMP luminescence, CNP-stimulated | shares compounds with hNpr1 antagonist | AID 1347046 | 1,400 tested, 67% active; calls by dose curve; further: nearly all actives have a fitted effect of over 70% in size
FLuc counter – FLuc enzyme inhibition, Npr1 counter-screen. shares compounds with hNpr1 antagonist. purified FLuc enzyme, luminescence, Km substrate. Potency, µM (series often up to 57.6 µM), most hits filed as inhibitors. 1,400 tested, 0.7% active. AID 1347047
GloSensor cGMP – counter-screen for Npr1 antagonists: GloSensor control cell line; shares compounds with hNpr1 antagonist; Potency, µM (top dose mostly 57.6 µM), usual class: inhibitors; HEK293 GloSensor cGMP, SNP-stimulated, luminescence; 1,400 tested, 69% active; calls by dose curve; further: nearly all actives have a fitted effect of over 70% in size
A number is an active result; i = inactive; ? = inconclusive; nt = no result shown. Unless noted, the call rests on the fitted dose curve; in most records, active means well fitted curve in the direction sought with a large enough effect; inconclusive means small, poorly fitted or top-dose-only effect, or another doubt; inactive means no such curve, though single readings can be large; an effect the other way counts as inactive or inconclusive.

SMILES	HEK293 tox	NIH3T3 tox	hNpr1 antagonist	Luciferase inh	Npr1 antag conf	NPR2 antag	FLuc counter	GloSensor cGMP
CC1=C[C@@H](CN(C)Cc2cccnc2)[C@H](C(C)C)C[C@H]1Cc1nnc(-c2ccc([N+](=O)[O-])cc2)o1	22.4µM	15.8µM	20µM	i	15.3µM	17.2µM	i	12.2µM
Cc1noc(C)c1-c1cc2cc(CN(C)C)oc2c(Nc2ccn(C)n2)n1	?	?	i	i	nt	nt	nt	nt
Cn1cc(-c2cccc(O)c2)c2nc(COc3ccc(Cl)cc3)cn2c1=O	32µM	?	35µM	i	40µM	?	i	35µM
COC(=O)c1cccc(NC(=S)N[C@H]2CO[C@H]3[C@@H]2OC[C@@H]3n2cc(-c3ccccc3)nn2)c1	?	?	11µM	i	12µM	17µM	i	12µM
CC1=C[C@@H](CNC(=O)c2cncnc2)[C@H](C(C)C)C[C@H]1Cc1nnc(-c2ccccc2F)o1	?	?	i	i	nt	nt	nt	nt
COc1ccc(CNc2ncnc3c2CN(C2CCC2)C(=O)CN3C)cc1	i	i	i	i	nt	nt	nt	nt
O=C(CCn1cc(Cl)cn1)N1CCOC(c2ccc(Cl)cc2)C1 (centres undefined)	79µM	i	?	i	?	?	i	i
COc1ccccc1-c1ccc2c(n1)CN(Cc1ccccc1C)C(=O)CO2	?	i	i	i	nt	nt	nt	nt
Cc1ccccc1C(=O)N1CCC2(CC1)N=C(c1ccc(Br)cc1)NO2	?	?	14µM	i	27µM	24µM	i	24µM
Cc1ccc(C(=O)N2CCC(n3cc(-c4nc(C5CC5)no4)nn3)C2)s1 (centres undefined)	?	i	15.8µM	i	24.3µM	24.3µM	i	13.7µM
CCc1cccc(NC(=O)Cn2c(N(C)Cc3ccccc3)nc(C)cc2=O)c1	?	?	8.9µM	i	11µM	12µM	i	9.7µM
Cc1ccc(-c2cc3c(=O)n(CCNC(=O)c4nn(C)c5ccccc45)ccn3n2)cc1C	i	i	i	?	nt	nt	nt	nt
COc1ccc(C(=O)NCCNC(=O)c2ccc(-c3cncnc3)cc2)cc1	i	i	nt	nt	nt	nt	nt	nt
COc1ccc(C(=O)N2CC(C(=O)NCCc3ccccc3)CC(c3ccccc3)C2)cc1OC (centres undefined)	?	?	i	i	nt	nt	nt	nt
CN1CC(=O)N(C2CCC2)Cc2c(NC3CCNCC3)ncnc21	i	i	nt	nt	nt	nt	nt	nt
Cn1ncc2c(C(=O)NCCc3ccc(F)cc3)cc(-c3ccc(C(F)(F)F)cc3)nc21	i	i	nt	nt	nt	nt	nt	nt
COc1ccccc1-n1c(=O)c(C(=O)N2CCN([S+](=O)([O-])c3c(C)noc3C)CC2)nc2cccnc21	i	i	nt	nt	nt	nt	nt	nt
COCc1nc(-c2ccc(OC3CN(C(=O)NC(C)C)C3)cc2)no1	?	i	13µM	i	24µM	24µM	i	24µM
Cc1cc(=O)n(CC(=O)Nc2ccccc2F)c(N2CCc3ccccc3C2)n1	i	i	i	i	nt	nt	nt	nt
O=C(CN1CCCc2nc(-c3ccncc3)ncc2C1=O)N1CCc2ccccc2C1	35µM	?	8.9µM	i	12µM	15µM	i	15µM
Cn1nc(C(=O)N2CCC3(CC2)CC(CO)N(C(=O)c2ccccc2)C3)c2ccccc21 (centres undefined)	i	?	i	i	nt	nt	nt	nt
CC(C)C1=NOC2(CCN(Cc3ccc(C(F)(F)F)cc3)CC2)C1	?	?	11µM	i	25µM	31µM	i	20µM
O=C(Nc1ccc(F)cc1)C1CCN(c2cc(C(F)(F)F)ncn2)CC1	i	i	?	i	21.7µM	?	i	24.3µM
CC1(C)[C@H](Cc2cc(-c3ccc(F)cc3)on2)C[C@@H]1NS(C)(=O)=O	70.8µM	?	?	?	39.6µM	39.6µM	i	35.3µM
CCc1nc2c(c(-c3ccc(Cl)cc3)n1)CCN(Cc1ccns1)CC2	i	i	i	i	nt	nt	nt	nt
SMILES	HEK293 tox	NIH3T3 tox	hNpr1 antagonist	Luciferase inh	Npr1 antag conf	NPR2 antag	FLuc counter	GloSensor cGMP
Cc1ccccc1CN1Cc2nc(NCc3cccc(F)c3)ccc2OCC1=O	?	79µM	?	i	40µM	35µM	i	40µM
CCN(Cc1ccncc1)C(=O)CC(c1ccccc1)c1ccc2c(c1)OCO2 (centres undefined)	?	i	?	i	?	14µM	i	i
O=C(c1ccc(Cl)cc1)N1CCCC(c2nn(-c3ccc(F)cc3)c(=O)[nH]2)C1 (centres undefined)	i	?	i	i	nt	nt	nt	nt
Cc1ccc(S(=O)(=O)Nc2ccc3c(c2)CN(CCc2ccc(F)cc2)C(=O)C(C)O3)cc1F (centres undefined)	?	?	i	i	nt	nt	nt	nt
COc1cccc(CNC(=O)C2CCN(c3cc(C(F)(F)F)ncn3)CC2)c1	i	i	?	i	?	?	i	?
COc1ccc(C(=O)NC2CCN(C(=O)c3ccccc3-c3ccc(OC)nn3)CC2)cc1	i	i	nt	nt	nt	nt	nt	nt
COc1cccc(-c2noc(CC3CCN(C(=O)c4ccccc4)CC3)n2)c1	40µM	?	7.9µM	i	9.7µM	11µM	i	9.7µM
CNc1nccc(N2CCC(CC(=O)N3CCN(c4ccccc4C)CC3)CC2)n1	28µM	45µM	?	i	?	?	i	?
O=C(c1ccc2c(c1)OCO2)N1CCN(c2cc(-c3ccc(Cl)cc3)[nH]n2)CC1	?	?	?	i	24µM	?	i	24µM
CC(C)Cc1ccc(S(=O)(=O)N(C)CC2CCOCC2)cc1	?	i	10µM	i	15µM	14µM	i	11µM
Cc1noc(-c2cccs2)c1C(=O)N1CCC(Cc2ccccc2)CC1	?	?	i	i	nt	nt	nt	nt
Cc1ccc(C)c(CN2C(=O)NC3(CCN(C(=O)c4ccccn4)CC3)C2=O)c1	i	i	i	i	nt	nt	nt	nt
CCOC(=O)[C@H]1C[C@]2(CCCCN(CCOC)C2=O)N(C(=O)C2CC2)[C@H]1c1ccccc1	i	?	nt	nt	nt	nt	nt	nt
COc1cccc(-c2noc(CC3CCN(C(=O)c4cc(Cl)ccc4F)CC3)n2)c1	?	?	8.9µM	i	12µM	19µM	i	14µM
COc1cccc(-c2noc(CC3CCN(C(=O)c4ccc(OC)c(OC)c4)CC3)n2)c1	?	?	11µM	i	9.7µM	12µM	i	11µM
CCCCOc1ccc(C(=O)N2CCC(Cc3nc(-c4ccccc4)no3)CC2)cc1	?	?	10µM	i	17µM	14µM	i	12µM
CCC(c1cccs1)N1C(=O)[C@H]2CN(S(=O)(=O)c3ccc4c(c3)CCC4)C[C@H]2C1=O (some centres undefined)	i	i	i	i	nt	nt	nt	nt
